Results published in publication PMC5540273 (PLoS ONE, 2017).

Assays:
Settings in all cases: concentration: 1 μM, replicates: in singlicate; n = 1
RIPK1 = system: RIPK1
RIPK2 = system: RIPK2
RIPK4 = system: RIPK4
RIPK5 = system: RIPK5
ROCK1 = system: ROCK1
ROCK2 = system: ROCK2
ROS1 = system: ROS1
[1] = system: RPS6KA4(Kin.Dom.1-N-terminal)
[2] = system: RPS6KA4(Kin.Dom.2-C-terminal)
[3] = system: RPS6KA5(Kin.Dom.1-N-terminal)
[4] = system: RPS6KA5(Kin.Dom.2-C-terminal)
[5] = system: T1, RSK1(Kin.Dom.1-N-terminal)
T1 construct: gene RPS6KA1

[6] = system: T2, RSK1(Kin.Dom.2-C-terminal)
T2 construct: gene RPS6KA1

[7] = system: T3, RSK2(Kin.Dom.1-N-terminal)
T3 construct: gene RPS6KA3

[8] = system: T4, RSK2(Kin.Dom.2-C-terminal)
T4 construct: gene RPS6KA3

[9] = system: T5, RSK3(Kin.Dom.1-N-terminal)
T5 construct: gene RPS6KA2

[10] = system: T6, RSK3(Kin.Dom.2-C-terminal)
T6 construct: gene RPS6KA2

[11] = system: T7, RSK4(Kin.Dom.1-N-terminal)
T7 construct: gene RPS6KA6

[12] = system: T8, RSK4(Kin.Dom.2-C-terminal)
T8 construct: gene RPS6KA6

S6K1 = system: S6K1
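Note: KINOMEscan kinase panel screen.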

SMILES | %Inh (RIPK1) | %Inh (RIPK2) | %Inh (RIPK4) | %Inh (RIPK5) | %Inh (ROCK1) | %Inh (ROCK2) | %Inh (ROS1) | %Inh [1] | %Inh [2] | %Inh [3] | %Inh [4] | %Inh [5] | %Inh [6] | %Inh [7] | %Inh [8] | %Inh [9] | %Inh [10] | %Inh [11] | %Inh [12] | %Inh (S6K1)
CCn1c(-c2ccncc2)nc2cnccc21 [SB-735216] | 0% | 15% | 10% | 14% | 31% | 13% | 2% | 0% | 11% | 0% | 0% | 19% | 16% | 19% | 34% | 8% | 40% | 14% | 39% | 32%
Oc1ccc2ncnc(Nc3ccc(OCc4ccccc4)cc3)c2c1 [GI262866] | 1% | 100% | 6% | 0% | 0% | 0% | 0% | 8% | 0% | 4% | 0% | 0% | 0% | 0% | 0% | 5% | 0% | 0% | 0% | 0%
Nc1n[nH]c2nnc(-c3ccccc3)cc12 [SB-517389] | 0% | 17% | 17% | 0% | 0% | 0% | 0% | 4% | 38% | 5% | 2% | 28% | 9% | 0% | 76% | 4% | 24% | 0% | 25% | 25%
CCCc1ccc(S(=O)(=O)NC2CCN(c3ccnc(Nc4ccc(OC)cc4)n3)C2)cc1 (centres unmarked) [GSK1379737] | 0% | 0% | 0% | 0% | 12% | 28% | 5% | 4% | 0% | 0% | 7% | 0% | 0% | 2% | 13% | 0% | 0% | 0% | 0% | 16%
FC(F)(F)c1ccc(-c2cc(-c3c[nH]nc3-c3ccccn3)ccn2)cc1 [GW599550] | 0% | 25% | 2% | 0% | 26% | 15% | 31% | 14% | 0% | 20% | 15% | 20% | 7% | 0% | 2% | 12% | 5% | 0% | 42% | 2%
CCC(CC)(CC)n1cnc2c(N)ncnc21 [SKF-97620] | 0% | 1% | 41% | 25% | 44% | 0% | 0% | 24% | 13% | 14% | 4% | 0% | 34% | 41% | 10% | 0% | 22% | 40% | 2% | 16%
Clc1cccc(-c2nc(Nc3ccncc3)c3ccccc3n2)c1 [GW873004] | 25% | 10% | 0% | 0% | 0% | 0% | 20% | 51% | 1% | 32% | 16% | 0% | 10% | 49% | 40% | 0% | 2% | 0% | 24% | 0%
Cn1ccc2ncnc(Nc3ccc(Oc4cccc(Cl)c4)c(Cl)c3)c21 | 0% | 47% | 0% | 40% | 3% | 0% | 0% | 0% | 1% | 19% | 11% | 13% | 0% | 20% | 0% | 19% | 10% | 29% | 14% | 0%
N#Cc1ccc(Oc2ccc(Nc3ncnc4cc[nH]c34)cc2Cl)cc1 | 2% | 26% | 0% | 6% | 2% | 0% | 0% | 0% | 8% | 20% | 0% | 20% | 17% | 19% | 0% | 9% | 23% | 16% | 32% | 10%
Fc1cccc(COc2ccc(Nc3ncnc4cc[nH]c34)cc2Cl)c1 | 13% | 25% | 16% | 33% | 0% | 0% | 35% | 9% | 11% | 2% | 0% | 12% | 23% | 15% | 0% | 8% | 26% | 20% | 29% | 21%
